The target in the test is T1, ACLY (UniProt P53396).
T1 sequence (whole entry): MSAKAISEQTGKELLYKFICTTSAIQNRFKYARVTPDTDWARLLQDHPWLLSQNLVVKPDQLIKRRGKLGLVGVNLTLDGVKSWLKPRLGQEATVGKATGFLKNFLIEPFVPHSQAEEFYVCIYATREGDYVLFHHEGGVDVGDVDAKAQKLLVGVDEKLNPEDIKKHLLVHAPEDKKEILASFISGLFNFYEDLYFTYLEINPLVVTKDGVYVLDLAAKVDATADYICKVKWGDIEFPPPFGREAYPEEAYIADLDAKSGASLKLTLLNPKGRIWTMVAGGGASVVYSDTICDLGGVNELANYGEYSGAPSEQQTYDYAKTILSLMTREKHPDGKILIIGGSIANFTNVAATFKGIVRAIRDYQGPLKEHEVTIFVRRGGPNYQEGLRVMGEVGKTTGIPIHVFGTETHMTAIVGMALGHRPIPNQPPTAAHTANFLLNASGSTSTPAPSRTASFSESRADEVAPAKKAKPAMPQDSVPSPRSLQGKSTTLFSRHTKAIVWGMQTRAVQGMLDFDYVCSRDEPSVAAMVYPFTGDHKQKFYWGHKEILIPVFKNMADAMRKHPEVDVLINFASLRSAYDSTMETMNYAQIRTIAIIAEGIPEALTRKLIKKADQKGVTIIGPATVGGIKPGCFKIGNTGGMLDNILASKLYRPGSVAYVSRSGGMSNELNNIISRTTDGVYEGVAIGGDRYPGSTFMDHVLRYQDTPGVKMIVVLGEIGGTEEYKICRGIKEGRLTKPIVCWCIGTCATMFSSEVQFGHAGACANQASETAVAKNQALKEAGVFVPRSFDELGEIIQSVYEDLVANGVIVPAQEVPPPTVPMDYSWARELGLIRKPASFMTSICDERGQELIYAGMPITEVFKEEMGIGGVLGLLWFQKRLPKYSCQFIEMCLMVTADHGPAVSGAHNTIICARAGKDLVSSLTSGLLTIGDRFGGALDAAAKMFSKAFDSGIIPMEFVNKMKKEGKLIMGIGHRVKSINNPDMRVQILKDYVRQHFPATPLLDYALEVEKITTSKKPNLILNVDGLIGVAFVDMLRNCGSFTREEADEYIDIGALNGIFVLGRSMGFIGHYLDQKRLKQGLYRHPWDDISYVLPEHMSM
Kind of test: NP40-soluble protein abundance relative to vehicle (solubility fold change) (ratio); higher = more soluble protein in presence of GTP. The protocol: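 Solubility proteome profiling in Jurkat crude lysate. Lysate was treated with Mg-GTP (0.1-10 mM) for 10 min at room temperature and 3 min at 37 °C, then solubilised with 0.8% NP40 and benzonase, followed by ultracentrifugation. Proteins were quantified by TMT10 LC-MS/MS; the value is the NP40-soluble abundance relative to the NP40-processed vehicle, from 3 independent experiments.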

Each structure is given as a SMILES string. ± gives the standard deviation of the averaged measurements. About 5,400 targets were measured; listed, in parts, are those with the largest changes and a random draw of the rest.

The results in this text go back to the supplement of paper PMC6411743.

In the case of `Nc1nc2c(ncn2[C@@H]2O[C@H](COP(=O)(O)OP(=O)(O)OP(=O)(O)O)[C@@H](O)[C@H]2O)c(=O)[nH]1` [guanosine triphosphate], the NP40-soluble protein abundance reads like this: (concentration: 0.1mM) 1.06 ± 0.044; (concentration: 0.5mM) 1.08 ± 0.088; (concentration: 1mM) 0.972 ± 0.084; (concentration: 2mM) 0.968 ± 0.11; (concentration: 4mM) 0.991 ± 0.084; (concentration: 6mM) 0.963 ± 0.11. The NP40-soluble protein abundance is 0.97 ± 0.065 (concentration: 8mM) and 0.906 ± 0.07 (concentration: 10mM).
